Results reported in ChEMBL document CHEMBL3988442, “University of Dundee, Small-Polar-MMV Screening Library” (2021).
The campaign covered roughly 48,000 compounds. About 13,000 (27%) showed an effect of 50% or more. The list shows a part of the results.

What follows are compounds tested on Wolbachia pipientis (assay: Anti-Wolbachia Cell-Based Screen). Conditions: 5 µM.
Assay type: functional
Design: scale not given: in the data most compounds retested in dose-response had high values

Compound	Percent Effect [%]
CNc1ncc(CN(C)c2nc(C3CCCC3)nc3c2cnn3C)cn1	113.7
CCc1nc(C)cc(N2CCN(C(=O)[C@@H]3C[C@@H]4C=C[C@H]3C4)CC2)n1	84.46
Cc1nc(C)n(CCCNC(=O)C(C)n2ccnc2C(C)C)n1 (stereo unspecified)	3.373
CN(CCCO)c1nc(-c2ccc(C(N)=O)cc2)nc2c1CCNC2	101.5
Cn1ccc(CNC(=O)Nc2ccc(S(=O)(=O)C(F)F)cc2)c1	-20.88
Cc1ccccc1CN1CCOC(c2nccc(CN(C)C)n2)C1 (stereo unspecified)	127.2
O=C1CCCc2cc(-c3csc(CCN4CCOC4=O)n3)ccc2N1	2.984
Cc1cc(C)nc(CN(C)C(=O)c2cccc(CCC(C)(C)O)c2)c1	33.03
O=C1Nc2ccccc2C1C1CCN(C(=O)C2CC2)CC1 (stereo unspecified)	-3.481
O=C(NCc1nc(C2CCCCC2)no1)C1CC(=O)N(C2CCCC2)C1 (stereo unspecified)	-9.19
N#Cc1cccnc1N1CCCN(C(=O)CCn2cccn2)CC1	107
O=C(NC1CCOCC1)C1CC(=O)N(Cc2ccccn2)C1 (stereo unspecified)	-4.932
CN(Cc1ccncc1)C(=O)c1ccc2c(c1O)OC(C)(C)C2	-3.741
CC(C)N(Cc1cnn(C)c1)C(=O)c1ccnc(N(C)C)c1	14.77
Cn1cnc2c1CCN(CC(O)c1ccc(S(C)(=O)=O)cc1)C2 (stereo unspecified)	1.592
CCOC(=O)C1CC2(CCCC2)N2CCC(=O)N12 (stereo unspecified)	94.86
CC(C)c1cnc(CN2CCCS2(=O)=O)o1	3.272
O=C(Nc1cc(-c2ccccc2)on1)N1CCN(CCO)CC1	-8.087
O=C(CCc1ccccc1)Nc1ncccc1OC(F)F	-7.341
Cc1ocnc1C(=O)N1CCN(C(=O)CC(C)C)[C@@H]2CS(=O)(=O)C[C@@H]21	-7.127
CC1N(CC2CC2)C(=O)COC12CCN(C(=O)c1ccno1)CC2 (stereo unspecified)	-9.759
Cc1cccnc1CNc1cc(N2CCCC2CO)ncn1 (stereo unspecified)	-0.7119

Compound	Percent Effect [%]
Cc1ccc(CN2CC[C@@H](NS(C)(=O)=O)[C@@H]2Cc2ccncc2)o1.O=C(O)C(F)(F)F.O=C(O)C(F)(F)F	0.02145
Cc1nn(C)c(C)c1C1CCCN1CCOc1ccccc1C#N (stereo unspecified)	-7.684
Cc1cc(C(=O)N2CCCC3(CN(C)C(=O)O3)C2)c2ccc(F)cc2n1 (stereo unspecified)	-8.064
COCCS(=O)(=O)Nc1ccc(-n2nccc2C(F)(F)F)cc1	0.6513
Cn1cc(C2(C)CN(C(=O)COc3ccccc3F)CCO2)cn1 (stereo unspecified)	-6.052
Cc1cccc(S(=O)(=O)NCC2CCN(c3cnccn3)CC2)c1	113.6
CCn1cnnc1CNC(=O)NCC(O)c1ccc(OC)cc1 (stereo unspecified)	3.56
CN(C)c1cc(C(=O)NC2(c3cccc(F)c3)CCOCC2)ccn1	-10.5
NC(=O)CN1CCC(c2cccc(Oc3ccccc3)n2)CC1	173
N[C@@H]1c2ccccc2C2(CCN(C(=O)c3ccc(CO)o3)CC2)[C@H]1O	13.24
N#Cc1ccc(NCC(=O)Nc2ccn(Cc3cccnc3)n2)cc1	0.1964
O=C(Cn1c(=O)oc2ccccc21)N1Cc2cnn(CCO)c2C1	-5.203
Cc1ccc(NS(C)(=O)=O)c(C(=O)NCCC(=O)NC(C)C)c1	-8.186
COc1ccc(COCC(O)CNC(=O)c2cccnc2)cc1 (stereo unspecified)	15.02
CC(C)(C)c1coc([C@@H]2COCCN2Cc2c[nH]c3ccccc23)n1	-5.354
CC(=O)N1Cc2ccccc2OC2(CCN(C(=O)C3CCOC3)CC2)C1 (stereo unspecified)	188.7
COc1ccc(C(C(=O)O)N2CCN(C3CCCC3)CC2)cc1OC (stereo unspecified)	20.13
CN(Cc1noc(C(C)(C)C)n1)C1CCCN(c2cccnn2)C1 (stereo unspecified)	102.2
COc1cccc(S(=O)(=O)NC(=O)COC2CCCC2)c1	0.104
Cc1ccc(N2CCCC(NC(=O)Nc3cnn(C)c3)C2=O)cc1 (stereo unspecified)	10.21
CC(C)N1CCCC(Cc2cncc(Br)c2)CC1 (stereo unspecified)	135.8
Cc1cc(=O)[nH]c(=O)n1COCc1ccccc1	71.08

Compound	Percent Effect [%]
Cn1c(C2CC2)nc2c1CCN(CCS(=O)(=O)c1ccccc1)C2	-2.763
CN(C)S(=O)(=O)c1ccc(CNc2ccc(Cl)cn2)cc1	-2.882
c1ccc2[nH]c(C3CCN(Cc4nnc(C5CC5)o4)CC3)cc2c1	10.45
Cc1cc(C)c(CNC(=O)N(C)Cc2sccc2C)c(=O)[nH]1	-0.6521
O=C(c1ccc2c(c1)OCO2)N1C[C@@H](CN2CCCCC2)[C@@H](CO)C1	-23.85
CCc1ccc(NC(=O)CC2Cn3ncnc3NC2=O)cc1 (stereo unspecified)	123.1
COc1cccc(C(=O)NCCCN2CCc3ccccc3C2)c1OC	-7.552
COC(=O)N1CCN(Cc2ccccc2Cl)CC1	0.9968
Cn1c(CN2CCOC(CNc3cccnn3)C2)nnc1C1CC1 (stereo unspecified)	105.6
c1cncc(-n2cnnc2CC2CCNCC2)c1	-4.344
CCn1c(CN(C)C)nnc1C1CCN(Cc2ccc(Cl)cc2)CC1	-12.39
O=C(CCSc1ccccc1)NCC1CCN(Cc2ccsc2)CC1	78.72
Cc1cc(CSc2ccccn2)on1	-1.483
CCCc1nc(N(C)Cc2cnc(NC)nc2)c2cnn(C)c2n1	3.632
O=C(CN1CCC2(CCCN(CCO)C2=O)C1)NCCc1ccccc1 (stereo unspecified)	3.055
COc1cc(CNC2CCCN(c3ncccn3)C2)cc2c1OCO2 (stereo unspecified)	-8.887
CC(C)c1cccc(-n2cc(O)c(C(N)=O)n2)c1	-1.55
CCCC(=O)N1CCc2c(CNS(C)(=O)=O)cncc2C1.Cl	100.5
c1cc(CN2CCc3cncnc3C2)c2c(c1)OCCO2	51.63
CCc1noc(C(C)N2CCN(CCN3CCCC3=O)CC2)n1 (stereo unspecified)	113.9
Cc1ccc(C(=O)N(Cc2ccccc2F)C2CC2)c(=O)[nH]1	-1.047
Cn1cc(CN2CC[C@@H]3[C@@H](CO[C@H]3CNC(=O)c3ccco3)C2)cn1.O=C(O)C(F)(F)F.O=C(O)C(F)(F)F	86.49
